Measurements as given in PubChem BioAssay AID651791 (National Center for Advancing Translational Sciences (NCATS), 2012).
Inconclusive results are not listed. Activity calls are given as the source filed them. The call rests on the fitted dose curve; in most records, active means well fitted inhibition curve with a large enough effect; inconclusive means small, poorly fitted or top-dose-only effect; inactive means no such curve, though single readings can be large or run the other way.

Assay: InCell qHTS Assay for Inhibitors of the mTORC1 Signaling Pathway in MEF (Tsc2-/-, p53-/-) Cells: Hit Validation;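 further: phospho-S6 Ser235/236 signal normalized to propidium iodide cell count per well; nearly all actives have a fitted effect of over 75% in size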
Conditions: phospho-rpS6 immunofluorescence, 24 h; activity change, negative = inhibition: at 38.3 µM (top of the series)
Potency means the concentration at half of the fitted maximal effect.

Activity change, negative = inhibition, -27%:
CC(C)(C)C(=O)Nc1ccc(-c2nc3ccc(NC(=O)C(C)(C)C)cc3[nH]2)cc1

Activity change, negative = inhibition, -28.2%:
O=C(c1ccc(CS(=O)c2ccccc2Cl)o1)N1CCN(c2cccc(C(F)(F)F)c2)CC1 (configuration not stated)

Activity change, negative = inhibition, -64.5%:
Cc1ccc(N(CC(O)Cn2c3ccccc3c3ccccc32)S(=O)(=O)c2ccc(F)cc2)cc1 (configuration not stated)

Activity change, negative = inhibition, -3.12%:
Cc1c(Cl)ccc2sc(NC(=O)c3ccc(S(=O)(=O)N4CCCc5ccccc54)cc3)nc12

Activity change, negative = inhibition, -100%:
CCOC(=O)C(Cc1c[nH]c2ccccc12)NC(=O)COc1ccc(Cl)cc1 (configuration not stated), COc1cc(-c2ccno2)ccc1S(=O)(=O)N1CCN(c2cc(C)ccc2C)CC1, O=S(=O)(NCC(c1ccco1)N1CCN(c2ccc(F)cc2)CC1)c1ccccc1 (configuration not stated), COc1ccc(-c2ccc(CCC(=O)O)n2-c2cc(Cl)ccc2O)cc1, O=C(CSc1cn(CC(=O)N2CCCC2)c2ccccc12)Nc1ccc(Cl)cc1, Cc1cccc(CSc2cn(CC(=O)N3CCCCCC3)c3ccccc23)c1, O=C(c1ccc(CS(=O)c2ccccc2Cl)o1)N1CCN(c2cccc(Cl)c2)CC1 (configuration not stated), CCOC(=O)c1c(NC(=O)c2cc(CC)on2)sc(C(C)=O)c1C, Cc1cccc(CN2CCc3nc(N4CCN(c5ccccn5)CC4)ncc3C2)c1, COc1ccc(OCc2nc3c4c(-c5ccccc5)c(-c5ccccc5)oc4ncn3n2)cc1, CCOc1ccc(/C=C/c2nc3ccccc3n2S(=O)(=O)c2cccc(Cl)c2)cc1, O=C(CCCn1ccc2cc(S(=O)(=O)N3CCCC3)ccc21)NCc1ccc(Cl)cc1, CC(C)(C)c1ccc(C(=O)Nc2nnc3n2CCS3)cc1, COc1ccc(CNC(=O)C2CCN(c3nc4ccc(C)cc4[nH]3)CC2)cc1, COc1cc(CN(C(=O)COc2ccc(C)c(C)c2)c2ccccn2)cc(OC)c1OC, COC(=O)c1ccc(NC(=O)c2nc(-c3ccc(Cl)cc3)n3c2CCCCC3)cc1, COc1ccc(NC(=O)c2c(NC(=O)COc3ccccc3)sc3c2CCC(C)C3)cc1 (configuration not stated), CCN(CC)c1ccc(NC(=O)CCS(=O)(=O)c2cccc3nsnc23)c(C)c1, O=C(NCCc1ccc(Cl)cc1)C(=O)NCC(c1cccs1)S(=O)(=O)c1cccs1 (configuration not stated), CCOc1ccc(Nc2nc(N)c(C(=O)c3ccccc3Cl)s2)cc1, CCOc1cc(CNc2ccc(O)cc2)ccc1OCc1ccc(Cl)cc1, CCC1CN(C(=O)NCc2ccc(F)cc2)c2cc(C)ccc2O1 (configuration not stated), Cc1ccc(C2c3c(-c4ccccc4O)n[nH]c3C(=O)N2CCc2ccccc2)cc1 (configuration not stated)

Activity change, negative = inhibition, -13.3%:
COc1ccc2cc(CNc3ccccc3)c(=O)n(CC(=O)Nc3ccc(C)cc3C)c2c1

Activity change, negative = inhibition, -26.7%:
CCOC(=O)c1c(NC(=O)c2ccc(S(=O)(=O)N(C)C)cc2)sc2c1CCN(C)C2

Activity change, negative = inhibition, -16.4%:
COc1cc(Nc2nc(SCC(=O)c3ccc(Cl)c(Cl)c3)nc3ccccc23)cc(OC)c1

Activity change, negative = inhibition, -21.8%:
CCCCN1C(=O)C(O)(c2c(C)[nH]c3ccccc23)c2cc(Br)ccc21 (configuration not stated)

Potency, active:
CCOC(=O)c1ccc(NC(=O)c2nc(S(=O)(=O)Cc3ccccc3)ncc2Cl)cc1 4.14 µM, CCCCS(=O)(=O)c1oc(-c2cccs2)nc1S(=O)(=O)c1ccc(F)cc1 3.29 µM, CCCCS(=O)(=O)c1nc(-c2ccc(Br)cc2)cc(-c2ccccc2)c1C#N 16.5 µM, CCN(CC)CCOC(=O)c1ccc(NC(=O)c2nn(-c3ccc(C)cc3)c(=O)c3c2c2ccccc2n3C)cc1 3.29 µM, COc1ccc2nc(NC(=O)c3nc(S(=O)(=O)Cc4ccccc4F)ncc3Cl)sc2c1 2.33 µM, CCC(C)S(=O)(=O)c1oc(-c2ccc(F)cc2)nc1S(=O)(=O)c1ccc(F)cc1 (configuration not stated) 1.47 µM
